The results in this text go back to PMC5700166.

Holding throughout (assay): protein-binding microarray (PBM); PBM: ~300 nM protein, 6 mM HEPES pH 7.8, 80 mM KCl, 0.5 mM EDTA, 0.5 mM EGTA, 6% glycerol, 35 ng/ul poly-dIdC, 1% milk, 1 h, room temperature; Ap Aiptasia and Nv Nematostella (sea anemones) / Co Capsaspora / Aq Amphimedon (sponge) / Dm Drosophila / Hu human; RHD is the Rel homology domain; high values mean tight binding
What all share (conditions): dsDNA, one strand shown

For one test, the target named is T1, GST-Ap-NF-kB RHD (Exaiptasia pallida (Aiptasia), UniProt A0A913YAJ5 2-422).
T1 sequence: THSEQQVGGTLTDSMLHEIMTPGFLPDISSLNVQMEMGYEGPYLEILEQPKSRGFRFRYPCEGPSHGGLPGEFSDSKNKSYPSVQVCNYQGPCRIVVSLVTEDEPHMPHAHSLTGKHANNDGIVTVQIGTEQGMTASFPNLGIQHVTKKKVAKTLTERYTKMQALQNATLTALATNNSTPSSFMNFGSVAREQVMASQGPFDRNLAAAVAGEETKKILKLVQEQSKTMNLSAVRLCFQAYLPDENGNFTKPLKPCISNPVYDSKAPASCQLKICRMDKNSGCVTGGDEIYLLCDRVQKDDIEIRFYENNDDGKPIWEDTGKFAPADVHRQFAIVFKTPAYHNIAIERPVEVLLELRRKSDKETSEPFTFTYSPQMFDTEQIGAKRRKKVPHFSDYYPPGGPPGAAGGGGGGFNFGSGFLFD

The target in test [1] is T2, GST-Nv-NF-kB (Cys allele) (Nematostella vectensis, UniProt E5G601 2-411).
T2 sequence: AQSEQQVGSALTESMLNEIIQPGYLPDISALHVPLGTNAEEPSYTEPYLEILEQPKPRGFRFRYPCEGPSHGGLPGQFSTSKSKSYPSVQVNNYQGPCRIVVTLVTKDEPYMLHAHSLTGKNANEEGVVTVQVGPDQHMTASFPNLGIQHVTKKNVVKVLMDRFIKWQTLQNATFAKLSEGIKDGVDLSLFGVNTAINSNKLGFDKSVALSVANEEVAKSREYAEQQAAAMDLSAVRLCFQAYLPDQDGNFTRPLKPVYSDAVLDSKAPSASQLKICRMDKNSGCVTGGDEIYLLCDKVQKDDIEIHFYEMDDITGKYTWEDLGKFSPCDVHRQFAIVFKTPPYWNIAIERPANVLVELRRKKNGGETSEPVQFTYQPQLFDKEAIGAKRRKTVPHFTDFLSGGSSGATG

The target in test [2] is T3, GST-Nv-NF-kB (Ser allele) (Nematostella vectensis, UniProt A7UNT2 2-411).
T3 sequence: T2 sequence with Q21R, C66S, S207N, E215Q, V217A, E225K, A268E, D399E

For the next test, the target named is T4, GST-Co-NF-kB (Capsaspora owczarzaki, UniProt F1ARL5 200-546).
T4 sequence: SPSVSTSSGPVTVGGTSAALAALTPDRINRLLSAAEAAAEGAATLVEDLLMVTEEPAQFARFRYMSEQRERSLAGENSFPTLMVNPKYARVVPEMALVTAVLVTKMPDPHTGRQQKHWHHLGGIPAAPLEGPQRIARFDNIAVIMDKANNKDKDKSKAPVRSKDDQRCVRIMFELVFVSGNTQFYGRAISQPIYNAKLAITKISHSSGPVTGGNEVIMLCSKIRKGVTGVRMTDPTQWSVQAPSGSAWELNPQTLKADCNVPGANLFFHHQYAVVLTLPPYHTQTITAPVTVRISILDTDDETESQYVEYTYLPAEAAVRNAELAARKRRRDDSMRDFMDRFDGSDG

A further test has as its target T5, GST-Dm-Relish (Drosophila melanogaster, UniProt Q94527 99-473).
T5 sequence: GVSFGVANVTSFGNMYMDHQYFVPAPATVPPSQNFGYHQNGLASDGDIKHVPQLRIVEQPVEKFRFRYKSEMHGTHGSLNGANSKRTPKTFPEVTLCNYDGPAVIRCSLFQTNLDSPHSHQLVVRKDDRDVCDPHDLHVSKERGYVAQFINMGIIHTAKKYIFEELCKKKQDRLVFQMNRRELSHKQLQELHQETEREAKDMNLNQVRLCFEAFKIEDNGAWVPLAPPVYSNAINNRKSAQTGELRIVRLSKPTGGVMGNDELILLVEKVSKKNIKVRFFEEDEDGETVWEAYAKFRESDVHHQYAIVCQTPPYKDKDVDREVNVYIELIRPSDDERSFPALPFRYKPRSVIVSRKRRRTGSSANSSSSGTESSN

The target of the next test is T6, GST-Aq-NF-kB (Amphimedon queenslandica, UniProt A9Y5G7 2-389).
T6 sequence: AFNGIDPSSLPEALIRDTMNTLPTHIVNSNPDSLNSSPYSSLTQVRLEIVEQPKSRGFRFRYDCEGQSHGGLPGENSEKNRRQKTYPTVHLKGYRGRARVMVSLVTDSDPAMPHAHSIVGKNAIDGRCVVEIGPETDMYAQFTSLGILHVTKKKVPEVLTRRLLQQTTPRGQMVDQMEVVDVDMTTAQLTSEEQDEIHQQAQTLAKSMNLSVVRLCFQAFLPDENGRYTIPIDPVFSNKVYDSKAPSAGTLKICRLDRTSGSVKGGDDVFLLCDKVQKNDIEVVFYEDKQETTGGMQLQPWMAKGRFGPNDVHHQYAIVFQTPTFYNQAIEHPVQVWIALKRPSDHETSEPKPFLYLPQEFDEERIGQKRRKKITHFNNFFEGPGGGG

For the next test, the target named is GST-Hu-p50 (Homo sapiens, UniProt P19838 7-356).
Sequence of GST-Hu-p50 (P19838 7-356): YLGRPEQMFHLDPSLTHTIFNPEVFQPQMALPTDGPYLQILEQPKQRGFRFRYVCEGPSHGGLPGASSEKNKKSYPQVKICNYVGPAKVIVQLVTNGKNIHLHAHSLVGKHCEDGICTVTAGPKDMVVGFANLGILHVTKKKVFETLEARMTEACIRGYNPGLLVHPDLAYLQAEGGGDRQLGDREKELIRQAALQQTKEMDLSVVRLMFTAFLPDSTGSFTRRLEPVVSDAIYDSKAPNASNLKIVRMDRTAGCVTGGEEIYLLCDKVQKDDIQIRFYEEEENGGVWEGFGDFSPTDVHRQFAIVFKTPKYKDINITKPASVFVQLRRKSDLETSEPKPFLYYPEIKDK

Residue numbers refer to the chain shown, from its start.

For “CCGATTAACATCAAGACTCCCCCTGATGTTAATCGGGTCTTGATTCGCTTGACGCTGCTG”, the binding signal with GST-Ap-NF-kB RHD worked out at 6.35 z-score; in test [1], 5.25 z-score; in test [2] it was 5.92 z-score; with GST-Co-NF-kB, 5.87 z-score; with GST-Dm-Relish, 4.5 z-score; in the test with GST-Aq-NF-kB, 5.15 z-score. The same sequence gave a binding signal in the test with GST-Hu-p50 of 5.69 z-score.

Consider “CCGATTAACATCAGGGGAGAAACTGATGTTAATCGGGTCTTGATTCGCTTGACGCTGCTG”, for which the binding signal came out at 4.39 z-score with GST-Ap-NF-kB RHD; 4.53 z-score in test [1]; 5.55 z-score in test [2]; 7.07 z-score in the test with GST-Co-NF-kB; 5.35 z-score with GST-Dm-Relish; 3.64 z-score with GST-Aq-NF-kB. This sequence also displayed a binding signal with GST-Hu-p50 of 4.05 z-score.

For “CCGATTAACATCAAGGGAGTCCCTGATGTTAATCGGGTCTTGATTCGCTTGACGCTGCTG”, the binding signal with GST-Ap-NF-kB RHD is 5.78 z-score; in test [1], 4.59 z-score; in test [2], 4.3 z-score; with GST-Co-NF-kB, 1.18 z-score; with GST-Dm-Relish, 8.56 z-score; in the test with GST-Aq-NF-kB, 4.92 z-score. The same sequence returned a binding signal in the test with GST-Hu-p50 of 3.72 z-score.

Consider “CCGATTAACATCAGGGAATATACTGATGTTAATCGGGTCTTGATTCGCTTGACGCTGCTG”, for which the binding signal in the test with GST-Ap-NF-kB RHD stood at 3.5 z-score; in test [1], 3.81 z-score; in test [2] it was 4.1 z-score; in the test with GST-Co-NF-kB it was 3.18 z-score; in the test with GST-Dm-Relish it was 4.01 z-score; with GST-Aq-NF-kB, 4.33 z-score. The binding signal with GST-Hu-p50 worked out at 2.3 z-score.

As for “CCGATTAACATCAAGAATTTCCCTGATGTTAATCGGGTCTTGATTCGCTTGACGCTGCTG”, the binding signal in the test with GST-Ap-NF-kB RHD turned out to be 5.92 z-score; in test [1] it was 7.47 z-score; in test [2], 7.49 z-score; with GST-Co-NF-kB, 5.07 z-score; with GST-Dm-Relish, 3.52 z-score; with GST-Aq-NF-kB, 7.53 z-score. The binding signal with GST-Hu-p50 is 5.23 z-score.

Turning to “CCGATTAACATCAGATTTCCCCCTGATGTTAATCGGGTCTTGATTCGCTTGACGCTGCTG”, the binding signal in the test with GST-Ap-NF-kB RHD amounted to 8.72 z-score; in test [1], 8.96 z-score; in test [2] it was 10.8 z-score; with GST-Co-NF-kB, 11 z-score; with GST-Dm-Relish, 6.42 z-score; with GST-Aq-NF-kB, 7.34 z-score. Moreover, the binding signal with GST-Hu-p50 worked out at 7.39 z-score.

As for “CCGATTAACATCAGGGGGGATAATGATGTTAATCGGGTCTTGATTCGCTTGACGCTGCTG”, the binding signal with GST-Ap-NF-kB RHD was found to be 5.8 z-score; in test [1], 4.93 z-score; in test [2], 5.26 z-score; in the test with GST-Co-NF-kB it was 7.17 z-score; with GST-Dm-Relish, 4.67 z-score; with GST-Aq-NF-kB, 4.72 z-score. The same sequence yielded a binding signal in the test with GST-Hu-p50 of 5.14 z-score.

On to “CCGATTAACATCAAACTTCCCCCTGATGTTAATCGGGTCTTGATTCGCTTGACGCTGCTG”, for which the binding signal with GST-Ap-NF-kB RHD was 7.75 z-score; in test [1], 7.86 z-score; in test [2] it was 9.14 z-score; with GST-Co-NF-kB it was 9.35 z-score; with GST-Dm-Relish, 7.36 z-score; in the test with GST-Aq-NF-kB, 7.49 z-score. The same sequence yielded a binding signal with GST-Hu-p50 of 6.72 z-score.

Regarding “CCGATTAACATCAGGATTACCCCTGATGTTAATCGGGTCTTGATTCGCTTGACGCTGCTG”, the binding signal with GST-Ap-NF-kB RHD amounted to 4.61 z-score; in test [1] it was 4.15 z-score; in test [2], 3.63 z-score; in the test with GST-Co-NF-kB, 3.97 z-score; in the test with GST-Dm-Relish, 4.19 z-score; with GST-Aq-NF-kB it was 5.53 z-score. This sequence also gave a binding signal in the test with GST-Hu-p50 of 3.75 z-score.

On to “CCGATTAACATCAGGGAAAAATATGATGTTAATCGGGTCTTGATTCGCTTGACGCTGCTG”, for which the binding signal in the test with GST-Ap-NF-kB RHD was found to be 3.68 z-score; in test [1], 5.51 z-score; in test [2], 7.16 z-score; with GST-Co-NF-kB, 5.79 z-score; with GST-Dm-Relish, 2.03 z-score; in the test with GST-Aq-NF-kB, 5.19 z-score. The binding signal with GST-Hu-p50 is 4.2 z-score.

Turning to “CCGATTAACATCAAATTTCCCGGTGATGTTAATCGGGTCTTGATTCGCTTGACGCTGCTG”, the binding signal in the test with GST-Ap-NF-kB RHD was found to be 4.14 z-score; in test [1] it was 4.99 z-score; in test [2], 4.8 z-score; with GST-Co-NF-kB, 6.34 z-score; with GST-Dm-Relish, 3.56 z-score; with GST-Aq-NF-kB it was 4.88 z-score. In the test with GST-Hu-p50, this sequence yielded a binding signal of 4.39 z-score.

On to “CCGATTAACATCAGGGACTGCCCTGATGTTAATCGGGTCTTGATTCGCTTGACGCTGCTG”, for which the binding signal with GST-Ap-NF-kB RHD stood at 4.31 z-score; in test [1], 4.95 z-score; in test [2], 3.06 z-score; with GST-Co-NF-kB it was 1.04 z-score; with GST-Dm-Relish, 4.22 z-score; with GST-Aq-NF-kB, 7.19 z-score. For the same sequence, in the test with GST-Hu-p50, the binding signal amounted to 4.14 z-score.
